Test results from PubChem BioAssay (Tox21).
Inconclusive results are not listed. Activity calls are given as the source filed them. Calls come from the whole dose curve.

Test: qHTS assay to identify small molecule agonists of the NFkB signaling pathway - cell viability counter screen (AID 1159515); note: nearly all actives have a fitted effect of over 55% in size
Settings: NFkB-bla ME-180 viability, CellTiter-Glo luminescence, 5 h; series mostly up to 61 µM; activity, negative = cytotoxic: at the top concentration
Source text: National Center for Advancing Translational Sciences [NCATS]
NIH Chemical Genomics Center [NCGC]
U.S. Environmental Protection Agency [EPA]
National Institutes of Environmental Health Sciences [NIEHS]
National Toxicology Program [NTP]
U.S. Food and Drug Administration [FDA]
Transcription factors and their stimulated target gene expression play pivotal roles across many cellular processes including responses to environmental stimuli. Proper regulation of associated pathways is critical to maintain cell health and function. Constitutive activation of transcription factor pathways has been implicated in tumors as it may block cellular functions such as apoptosis and lead to invasion and metastasis. One important transcription factor that stimulates gene expression in response to cytokines, UV radiation, and other stimuli is nuclear factor-kappa B (NFkB). To measure activation of the NFkB pathway, the CellSensor NFkB-bla ME-180 cell line (Life Technologies, Carlsbad, CA) that stably expresses beta-lactamase reporter gene under the regulation of a NF-kB response element was used. This assay allows measurement of the NFkB pathway activity induced by compounds in a ME-180 cell line. This system quantitates NF-kB activity using a FRET-based assay system where beta-lactamase expression disrupts FRET, allowing for fluorescent measurement of activity. This cell line has been used to screen the Tox21 10K compound library and to identify compounds that induce the NFkB pathway activity. The cytotoxicity of the Tox21 compound library against the NFkB-bla ME-180 cell line was tested in parallel by measuring cell viability using the CellTiter-Glo assay in the same wells.
Tox21 Assay Protocol Summary:
NFkB-bla ME-180 cells were dispensed at 2,000 cells/6 uL of assay medium per well into black wall/clear-bottom 1536-well plates using a Multidrop Combi (ThermoFisher Scientific, Waltham, MA) dispenser. After the assay plates were incubated at 37 C and 5% CO2 for an overnight, 23 nL of compounds dissolved in DMSO, positive controls or DMSO only was transferred to the assay plate by a Pintool station (Kalypsys, San Diego, CA). The assay plates were incubated at 37 C and 5% CO2 for 5 hr. One uL of LiveBLAzer B/G FRET substrate (Life Technologies) was added using a Flying Reagent Dispenser (Aurora Discovery, San Diego, CA) and the plates were incubated at room temperature for 1.5 hr. Fluorescence intensity (405 nm excitation, 460 nm and 530 nm emissions) was measured using an Envision plate reader (PerkinElmer, Shelton, CT). For cytotoxicity, 3 ul/well of CellTiter-Glo reagent was added into the assay plates using an FRD. After 30 min incubation at room temperature, the luminescence intensity was measured using a ViewLux plate reader (PerkinElmer).
% is set by controls: 0 for no effect and ±100 for the full control effect.

Row | SMILES | activity, negative = cytotoxic
1 | COC(=O)c1ccccc1CS(=O)(=O)NC(=O)Nc1nc(OC)cc(OC)n1 | -5.35% (inactive)
2 | CC#Cc1cc(C)nc(Nc2ccccc2)n1 | -0.886% (inactive)
3 | COc1ccc(C=O)cc1O | -21.2% [at 78.8 µM] (inactive)
4 | C=CCN1CC[C@]23CCCC[C@H]2[C@H]1Cc1ccc(O)cc13 | 7.23% (inactive)
5 | N#CN=C1SCCN1Cc1ccc(Cl)nc1 | 6.42% (inactive)
6 | C[C@@H](N)[C@@H](O)c1ccccc1 | 14.3% (inactive)
7 | CC(C)(C1CCC(O)CC1)C1CCC(O)CC1 (stereo not given) | -2.4% (inactive)
8 | C=CCC1(C(C)CC)C(=O)NC(=O)NC1=O (stereo not given) | 0.047% (inactive)
9 | C[C@H](N)C(=O)c1ccccc1 | -1.99% [at 78.8 µM] (inactive)
10 | C/C=C/CC#N | -0.294% [at 78.8 µM] (inactive)
11 | CCOC(=O)N(C)N=O | 1.37% (inactive)
12 | Clc1nc(Cl)nc(Nc2ccccc2Cl)n1 | 6.83% (inactive)
13 | O=C(Cl)/C=C/C(=O)Cl | -3.38% [at 78.8 µM] (inactive)
14 | O=CCCl | 2.54% (inactive)
15 | CCN1CCCC1CNC(=O)C(O)(c1ccccc1)c1ccccc1 (stereo not given) | 3.55% (inactive)
16 | CCCC(C)C1(CC)C(=O)N=C(S)NC1=O (stereo not given) | 4.45% (inactive)
17 | O=C(Cl)CCl | 1.89% [at 78.8 µM] (inactive)
18 | COc1ccccc1OC | -1.07% (inactive)
19 | Clc1cc2c(cc1Cl)Oc1cc(Cl)c(Cl)cc1O2 | -0.991% [at 0.281 µM] (inactive)
20 | NC(=O)CS(=O)C(c1ccccc1)c1ccccc1 (stereo not given) | 7.33% (inactive)

Row | SMILES | activity, negative = cytotoxic
21 | CS(=O)(=O)c1ccc(C(=O)C2C(=O)CCCC2=O)c(Cl)c1COCC(F)(F)F | -1.23% (inactive)
22 | CC(Cc1ccccc1)NCCn1cnc2c1c(=O)n(C)c(=O)n2C (stereo not given) | 3.98% (inactive)
23 | c1cncc([C@@H]2CCCCN2)c1 | 2.16% (inactive)
24 | CCCCCCC(=O)CCCCCC/C=C/C[C@@H](O)[C@H](O)[C@@](N)(CO)C(=O)O | -1.92% [at 28.5 µM] (inactive)
25 | Brc1c(Br)c(Br)c(Br)c(Br)c1Br | -11.1% [at 6.95 µM] (inactive)
26 | ClCCN1CCCC1 | 4.69% (inactive)
27 | Cc1ccc2cc(C)ccc2c1 | 13.6% (inactive)
28 | CCC(C(N)=O)N1CCCC1=O (stereo not given) | 3.01% (inactive)
29 | NNC(N)=O | -9.54% [at 78.8 µM] (inactive)
30 | CNC(=O)Oc1ccccc1C(C)C | 12.5% (inactive)
31 | [O-][Br+2]([O-])O | -3.84% (inactive)
32 | COc1cc(CC(C)N)cc(OC)c1OC (stereo not given) | -24.8% [at 78.8 µM] (inactive)
33 | O=C(Cl)C(Cl)(Cl)Cl | 1.57% [at 78.8 µM] (inactive)
34 | Oc1ccc(Cc2ccc(O)cc2)cc1 | 10.7% [at 78.8 µM] (inactive)
35 | CON(C)C(=O)Nc1ccc(Br)c(Cl)c1 | 0.257% (inactive)
36 | CC[C@@H](CO)NC(=O)[C@@H]1C=C2c3cccc4c3c(cn4C)C[C@H]2N(C)C1 | 3.14% (inactive)
37 | CC(C)[C@]12CC(=O)[C@H](C)[C@H]1C2 | 5.84% (inactive)
38 | CC(C)(C)NC[C@H](O)c1ccc(O)cc1Cl | 9.77% (inactive)
39 | CC[C@@H](CO)NC(=O)[C@@H]1C=C2c3cccc4[nH]cc(c34)C[C@H]2N(C)C1 | -10.1% (inactive)
40 | O=C(O)C(Cl)Br (stereo not given) | -2.04% [at 78.8 µM] (inactive)
